SMARCA2 act = SMARCA2 (BRM) function activators, primary screen, cell-based, luminescence, high throughput; activation, % at 9.1 µM; MG213 cells, MMTV-luciferase reporter, dexamethasone, overnight; AID 652017, 2013; hit rate 1% among 370,000; in the data active means activation above about 7.8%
AI-2 QS mod = Vibrio harveyi AI-2 quorum sensing modulators, primary screen, JMH597 strain, luminescence/OD600 ratio; Vibrio harveyi JMH597 AI-2 luminescence/OD600 ratio, 9 h; stronger effect = lower value; strain lacks LuxN and CqsS sensors; 0 = neutral-control median; activity change, % at 7.5 µM; hit rate 0.4% among 300,000; in the data active means activity change below about -75%, passing the limit was not always enough;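 further: luminescence divided by OD600 gain over 9 h not by final OD600 alone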
HSF1 inh = HSF1 inhibitors in luciferase reporter cells, primary screen, cell-based, NIH3T3, luminescence; NIH3T3-HGL HSE-luciferase, MG132-induced, luminescence 8 h; stronger effect = lower value; activity change, negative = inhibition, % at 7.5 µM (by protocol); hit rate 0.77% among 300,000; AID 2098, 2009;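 active means more than half of replicate wells show activity change below -50%, luminescence cut by over half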;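 further: luciferase reports HSF-1 transcriptional activity via heat shock element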
PG9 Ab binder = binders of HIV-1 gp120 antibody PG9, primary screen, biochemical, TR-FRET; AID 624416, 2012; inhibition, % at 6.7 µM; TR-FRET gp120-PG9 antibody binding; hit rate 0.43% among 360,000; HIV-1 gp120 / PG9 antibody interaction; in the data active means inhibition above about 8.5%
HSP90 inh = HSP90 inhibitors, primary screen, cell lysate, luminescence; Heat shock protein HSP 90 (rabbit reticulocyte lysate; luciferase refolding); Rabbit reticulocyte lysate, luciferase refolding luminescence, 3 h; inhibition, % at 5.6 µM; hit rate 0.91% among 290,000; AID 1789, 2009;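 active means inhibition above the screen-wide mean plus 3 SD, computed separately per campaign, cut at about 16% in these data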;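 further: inhibitors lower the luminescence because luciferase stays unfolded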
FXN GAA850 act = FXN promoter activators, primary screen, cell-based, luciferase luminescence, HEK293 lucGAA850 | HEK293 lucGAA850 FXN promoter luciferase reporter, 24 h; percent of 10 µM SAHA response | activation, % at 6 µM | hit rate 0.56% among 360,000 | AID 540364, 2011;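 active means activation above the average of all compounds screened plus 3 SD, cutoff fixed separately per campaign, cut at about 7.5% in these data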
GAA30 FXN cntr = GAA30 FXN promoter activators, confirmation, counter-screen for GAA850 frataxin promoter activator project, cell-based, luminescence, HEK293, lucGAA30, triplicate; activation, % at 6 µM; hit rate 66% among 1,900; HEK293 lucGAA30 FXN promoter luciferase, 24 h; DMSO = 0%, 5 µM ipriflavone = 100%; AID 588350, 2011; shares compounds with FXN GAA850 act;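 active means mean activation above the mean of solvent-only control wells plus 3 SD, cut at about 22% in these data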;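 further: counterscreen of GAA850 promoter hits where activity marks nonselective or luminescence artifacts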
FXN GAA850 conf = FXN GAA850 promoter activators in reporter cells, confirmation, cell-based, luminescence, HEK293 lucGAA850, triplicate; hit rate 86% among 1,900; HEK293 lucGAA850 FXN promoter luciferase reporter, 24 h; 100% = activation by SAHA; AID 588351, 2011; activation, % at 6 µM; shares compounds with FXN GAA850 act;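 active means mean activation above a set limit taken from the primary screen, cut at about 8% in these data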
Of the large screens only hits and unclear results are named; the others gave an inactive call (follow-up assays come after a bar, where shown). Rows were chosen to be rich in hits. Some 3.4% of all compounds tested hit in one or more screens of this group.

COc1ccc(NC(=O)C2=Cc3ccccc3OC2)cc1	none
O=C(NCCc1c[nH]c2ccccc12)c1c(Cl)nc2sccn12	FXN GAA850 act 7.7 | GAA30 FXN cntr 46.0 | FXN GAA850 conf 22.9
Cc1cccc(C)c1NC(=O)c1nc(S(=O)(=O)Cc2ccccc2)ncc1Cl	FXN GAA850 act 8.2 | GAA30 FXN cntr inactive | FXN GAA850 conf 20
CCCCC1(Cc2cccc([N+](=O)[O-])c2)C(=O)N(c2ccccc2)N(c2ccccc2)C1=O	FXN GAA850 act 8.2 | GAA30 FXN cntr inactive | FXN GAA850 conf inactive
Fc1cccc(F)c1/C=C/c1ccc2ccccc2n1	FXN GAA850 act 8.0 | GAA30 FXN cntr 107.8 | FXN GAA850 conf 34.0
O=C(Cc1nc2ccccc2[nH]c1=O)c1ccccc1	FXN GAA850 act 8.8 (no result: AI-2 QS mod) | GAA30 FXN cntr 140 | FXN GAA850 conf 53
Cc1cc(C(=O)Cn2ncc(Cl)c(Cl)c2=O)c(C)n1CC(F)(F)F	FXN GAA850 act 14 | GAA30 FXN cntr inactive | FXN GAA850 conf 22
COc1cccc2cc(-c3nc4ccccc4[nH]3)c(=O)oc12	none
COc1ccc2nc(SCC(=O)NC3CCCCC3)[nH]c2c1	none (no result: AI-2 QS mod)
CNc1nc(NCCOc2ccccc2Cl)c2sccc2n1	FXN GAA850 act 9.0 (no result: AI-2 QS mod, HSF1 inh, HSP90 inh) | GAA30 FXN cntr 23.9 | FXN GAA850 conf 11.5
O=C(CSc1nnc(-c2cccc(Cl)c2)n1Cc1ccco1)c1ccc(F)cc1	none (no result: AI-2 QS mod, HSF1 inh, PG9 Ab binder, HSP90 inh, FXN GAA850 act)
CCOC(=O)c1ccc(N=c2sc(C(=O)OC)cc(=O)n2CCCN2CCOCC2)cc1	none
Cc1c(C=NNc2ccccc2)[nH]c(=O)[nH]c1=O	none (no result: AI-2 QS mod, HSF1 inh, HSP90 inh)
COc1ccccc1OC(C)C(=O)N(Cc1ccco1)C1CCS(=O)(=O)C1 (stereo not drawn)	none (no result: SMARCA2 act, PG9 Ab binder)
COc1nc(NCCO)nc(Nc2ccccc2F)n1	FXN GAA850 act 14 | GAA30 FXN cntr 86 | FXN GAA850 conf 25
Nn1c(SCC(=O)NC2CCCCC2)nnc1-c1n[nH]c2c1CCC2	none (no result: AI-2 QS mod, HSF1 inh, PG9 Ab binder, HSP90 inh, FXN GAA850 act)
CCc1ccc(Oc2cc(Cl)nc(N)n2)cc1	FXN GAA850 act 7.7 | GAA30 FXN cntr 103 | FXN GAA850 conf 36
Clc1ccc(-c2cc(-c3nnc4sc(Cc5cccs5)nn34)[nH]n2)cc1	none (no result: AI-2 QS mod, HSF1 inh, PG9 Ab binder, HSP90 inh, FXN GAA850 act)
Oc1c(N=Nc2nn[nH]n2)ccc2ccccc12	none (no result: AI-2 QS mod, HSF1 inh, HSP90 inh, FXN GAA850 act)
COc1cc(C=NOC(=O)Nc2ccccc2)cc(OC)c1OC	none (no result: AI-2 QS mod, HSF1 inh, HSP90 inh)
CC[C@@]1(O)C(=O)OCc2c1cc1n(c2=O)Cc2cc3c(N)cccc3nc2-1	none (no result: HSP90 inh)
CCS(=O)(=O)Nc1cc(-c2nc3cccnc3s2)ccc1C	FXN GAA850 act 7.9 | GAA30 FXN cntr 117 | FXN GAA850 conf 34
Brc1ccc2c(c1)-c1ccccc1C1=NCCN12	FXN GAA850 act 24 (no result: AI-2 QS mod, HSF1 inh, HSP90 inh) | GAA30 FXN cntr inactive | FXN GAA850 conf 130
O=C(Cn1cccc1C(=O)c1ccccc1)NCCc1ccccc1	none
CCOc1ccc2cc(C#N)c(SCC(=O)N3CCOCC3)nc2c1	FXN GAA850 act 9.7 | GAA30 FXN cntr 133 | FXN GAA850 conf 46
